# Experimental data as given in PubChem BioAssay (NCATS).
# Values joined by “and” are separate entries in the source; they are usually repeats but may differ in a detail not shown here. Identical values can stand only once. Results filed as inconclusive are left out. A call without a number means that no potency is given here. A number with no mark means an inactive call. Active and inactive are the calls of the source. Calls follow the shape of the dose curve; as a rule, active = well fitted curve in the direction sought with a large enough effect; inconclusive = small, poorly fitted or top-dose-only effect, or another doubt; inactive = no such curve, though single readings can be large; an effect the other way counts as inactive or inconclusive.
# Tests used:
# [1] = P-glycoprotein substrates identified in KB-3-1 adenocarcinoma cell line, qHTS therapeutic library screen (AID 1346986); settings: KB-3-1 parental cells viability, CellTiter-Glo, 72 h; series mostly up to 44.5 µM; also: nearly all actives have a fitted effect of over 60% in size;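 also: potency is for cytotoxicity meaning loss of cell viability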
# Procedure, shortened: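 72 h cell-killing screen, 500 cells/well, CellTiter-Glo luminescence. Paired lines KB-3-1/KB-8-5-11; P-gp dependence checked by tariquidar co-treatment and HEK-293 MDR-19 versus empty-vector cells.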
# [2] = P-glycoprotein substrates identified in KB-8-5-11 adenocarcinoma cell line, qHTS therapeutic library screen (AID 1346987); settings: KB-8-5-11 (P-gp overexpressing) viability, CellTiter-Glo, 72 h; series mostly up to 44.5 µM; also: nearly all actives have a fitted effect of over 65% in size
# Procedure, shortened: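 Compounds are pinned in dose-response onto KB-8-5-11 cells (500 cells/well, colchicine-free medium) and left 72 h at 37 degree C. CellTiter-Glo luminescence then yields AC50 values.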
# Potency is read from the fitted curve at half-maximal effect.
structure (smiles),measurement,setting,value
CC1(C)CC[C@]2(C(=O)O[C@@H]3O[C@H](CO[C@@H]4O[C@H](CO)[C@@H](O)[C@H](O)[C@H]4O[C@@H]4O[C@H](CO)[C@@H](O)[C@H](O)[C@H]4O)[C@@H](O)[C@H](O[C@@H]4O[C@H](CO)[C@@H](O)[C@H](O)[C@H]4O)[C@H]3O)CC[C@]3(C)C(=CCC4[C@@]5(C)CC[C@@H](O)[C@@](C)(C(=O)O[C@@H]6O[C@H](CO)[C@@H](O)[C@H](O)[C@H]6O)C5CC[C@]43C)[C@@H]2C1 (stereo partly drawn),outcome,[1],inactive [at 9.29 µM]
COC(C(=O)N1Cc2[nH]nc(NC(=O)c3ccc(N4CCN(C)CC4)cc3)c2C1)c1ccccc1 (stereo not drawn),Potency,[1],517 nM (active)
COc1c2c(c(C)c3c1C(=O)OC3)OC1(C)CC(O)C(C(C)(C)O)C(C)(CCC(=O)O)C1C2 (stereo not drawn),Potency,[1],inactive
same,Potency,[2],inactive
CC1=C(C)C(=O)OC(C(C)C2CCC3C4C5OC5C5(O)CC(OC6OC(CO)C(OC7OC(C)C(O)C(O)C7O)C(O)C6O)CC(O)C5(C)C4CCC23C)C1 (stereo not drawn),Potency,[1],inactive
C[C@H](NC(c1cccc2[nH]c(=O)c(=O)[nH]c12)P(=O)(O)O)c1ccc(Br)cc1 (stereo partly drawn),Potency,[1],inactive
same,Potency,[2],inactive
C=C(C)C1CCC2(C(=O)O[C@@H]3O[C@H](CO[C@@H]4O[C@H](CO)[C@@H](O)[C@H](O)[C@H]4O)[C@@H](O)[C@H](O[C@@H]4O[C@@H](C)[C@H](O)[C@@H](O)[C@H]4O)[C@H]3O)CCC3(C(=O)O)C(CCC4C5(C)CCC(O)C(C)(C)C5CCC43C)C12 (stereo partly drawn),outcome,[1],inactive [at 9.29 µM]
same,outcome,[2],inactive [at 9.29 µM]
COC(=O)C(C)C1CCC2(C)C(=O)C=CC(C)(O)C2C1O (stereo not drawn),Potency,[1],inactive
same,Potency,[2],inactive
CC1OC(O[C@H]2CC[C@@]3(C)C(CC[C@]4(C)C3CC=C3C5CC(C)(C)CC[C@]5(C(=O)OC5OC(CO)C(OC6OC(COC7OCC(O)C(O)C7O)C(O)C(O)C6O)C(O)C5O)CC[C@]34C)C2(C)C)C(O)C(O)C1OC1OCC(OC2OCC(O)C(O)C2O)C(O)C1O (stereo partly drawn),outcome,[1],inactive [at 9.29 µM]
same,outcome,[2],inactive [at 9.29 µM]
CC1(C)CC[C@]2(C(=O)O[C@@H]3O[C@H](CO)[C@@H](O)[C@H](O)[C@H]3O)CC[C@]3(C)C(=CCC4[C@@]5(C)C[C@@H](O)[C@H](O)C(C)(C)C5[C@H](O)C[C@]43C)[C@@H]2[C@@H]1O (stereo partly drawn),Potency,[1],inactive
same,Potency,[2],inactive
C[C@@H]1CC[C@]2(C(=O)O[C@@H]3O[C@H](CO)[C@@H](O)[C@H](O)[C@H]3O)CC[C@]3(C)C(=CCC4[C@@]5(C)C[C@@H](O)[C@H](O)[C@@](C)(C(=O)O[C@H]6[C@H](O)C[C@@]7(C)C(CC[C@]8(C)C7CC=C7[C@H]9[C@](C(=O)O[C@@H]%10O[C@H](CO)[C@@H](O)[C@H](O)[C@H]%10O)(CC[C@@H](C)[C@@]9(C)O)CC[C@]78C)[C@@]6(CO)C(=O)O)C5CC[C@]43C)[C@@H]2[C@]1(C)O (stereo partly drawn),outcome,[1],inactive [at 9.29 µM]
CS(=O)(=O)c1ccc([C@H](CC2CCCC2)C(=O)Nc2nccs2)cc1,Potency,[1],inactive
Cc1nc(NC(=O)N2CCCC2C(N)=O)sc1-c1csc(C(C)(C)C)n1 (stereo not drawn),Potency,[1],inactive
O=C(Nc1ccc(-c2ccncc2)cc1)N[C@H](CO)c1ccccc1,Potency,[1],inactive
COc1c(C)c(OCC(O)C(C)(C)O)cc2c1COC2=O (stereo not drawn),Potency,[1],inactive
same,Potency,[2],inactive
CC1C(=O)OCC2=CCN3CCC(OC(=O)C(C)(O)C1(C)O)C23 (stereo not drawn),Potency,[1],inactive
CC(=O)N1CCN(C(=O)Cc2ccc(Nc3ncc(F)c(Nc4ccc(C(=O)Nc5ccccc5Cl)cc4)n3)cc2)CC1,Potency,[1],2910 nM (active)
CC(=O)O[C@@H]1[C@@H](CO)O[C@@](CO)(O[C@H]2O[C@H](COC(=O)/C=C/c3ccccc3)[C@@H](O)[C@H](O)[C@H]2O)[C@H]1O,Potency,[1],inactive
COC(=O)CCc1cc2ccoc2c(OC)c1O[C@@H]1O[C@H](CO)[C@@H](O)[C@H](O)[C@H]1O,Potency,[1],inactive
same,Potency,[2],inactive
O=C(Nc1c(-c2cccs2)nc2ccccn12)c1ccc(Cl)cc1,Potency,[1],inactive
same,Potency,[2],inactive
Cc1cc(Nc2nc(NC(C)c3ncc(F)cn3)ncc2Cl)n[nH]1 (stereo not drawn),Potency,[1],inactive
C/C(=C\CCC1(C)C2CCC(C2)C1(C)O)C(=O)O (stereo not drawn),Potency,[1],inactive
same,Potency,[2],inactive
O=C(NOCC(O)CO)c1ccc(F)c(F)c1Nc1ccc(I)cc1F (stereo not drawn),Potency,[1],inactive
same,Potency,[2],inactive
C=CC(C)(C)C12C=C(OC)C(=O)N3C(C(C)C)C(=O)NC31N(OC)c1ccccc12 (stereo not drawn),Potency,[1],inactive
same,Potency,[2],inactive
Cc1cc(OCc2nc(-c3ccccc3Cl)cs2)ccc1OCC(=O)O,Potency,[1],inactive
same,Potency,[2],inactive
CC(=O)O[C@@H]1c2c3c(cc(O)c2C(=O)O[C@@H]1C)O[C@@]1(C)[C@@H](O)C[C@H]2C(C)(C)C(=O)C=C[C@]2(C)[C@@H]1C3,Potency,[1],inactive
COc1c2cc(c(O)c1OC)-c1cc(ccc1O)CCC(O)CCCC2 (stereo not drawn),Potency,[1],inactive
CC(C)(O)/C=C/CC(C)(O)C1C(O)CC2(C)C3CCC4C(C)(C)C(=O)CCC4(C)C3CCC12C (stereo not drawn),Potency,[1],inactive
same,Potency,[2],inactive
Cc1ccc(Cc2c(C)nc3nc(SCC(=O)NCCN4CCNCC4)nn3c2C)cc1,Potency,[1],inactive
Cc1ccc(-c2ccc3c(ccc4sc5c(c43)NC[C@@H](C)NC5=O)n2)cn1,Potency,[1],inactive
same,Potency,[2],inactive
O=C(O)CCCCCC[C@H]1C(=O)NC(=O)N1CC[C@@H](O)C1CCCCC1,Potency,[1],inactive
COC(=O)[C@H](O)[C@H]1C(C)(C)[C@H](OC(=O)C(C)C)[C@@]2(O)C(=O)[C@]1(C)C1CC[C@]3(C)C(CC(=O)O[C@H]3c3ccoc3)[C@]13O[C@@H]32 (stereo partly drawn),Potency,[1],inactive
CCn1c(=O)c(-c2ccn[nH]2)cc2c(C)nc(N)nc21,Potency,[1],3660 nM (active)
same,Potency,[2],2.91 µM (active)
C=C1C(=O)O[C@@H]2C[C@H](C)[C@@]3(O)C=C(C(C)=O)[C@]4(CC3C[C@H]12)C(=O)O[C@H]1C[C@@H](C)C(CCC(C)=O)=CC[C@H]14 (stereo partly drawn),Potency,[1],inactive
CC1(O)CCCC2(C)C1CCC13CC(CO)C(CCC12)C3 (stereo not drawn),Potency,[1],inactive
same,Potency,[2],inactive
CC1(C)CC[C@]2(C(=O)O[C@@H]3O[C@H](CO)[C@@H](O)[C@H](O)[C@H]3O)CC[C@]3(C)C(=CCC4[C@@]5(C)C[C@@H](O)[C@H](O)[C@](C)(C=O)C5CC[C@]43C)[C@@H]2[C@@H]1O (stereo partly drawn),Potency,[1],inactive
same,Potency,[2],inactive
C=C1[C@H](OC(C)=O)[C@H]2[C@@H](OC(C)=O)[C@](C)(OC(C)=O)C[C@]2(OC(C)=O)C(=O)[C@H](C)/C=C/C(C)(C)C(=O)[C@H](OC(=O)C(C)C)[C@H]1OC(C)=O,Potency,[1],inactive
COc1ccc(CNC(=O)c2cc(-c3cncc(C)c3)ncc2-c2nccs2)nc1OC,Potency,[1],inactive
COc1cc(O)c2c(c1)C1=CC(O)C(O)CC1(C)OC2=O (stereo not drawn),Potency,[1],inactive
same,Potency,[2],inactive
CO[C@H]1O[C@@H]2O[C@]3(C)CC[C@H]4[C@H](C)CC[C@@H]([C@H]1C)[C@@]24OO3,Potency,[1],inactive
same,Potency,[2],inactive
CC(C)=CCC[C@](C)(O)[C@H]1CC[C@]2(C)[C@@H]1[C@H](O)CC1[C@@]3(C)CC[C@H](O)C(C)(C)C3[C@@H](O[C@@H]3O[C@H](CO)[C@@H](O)[C@H](O)[C@H]3O[C@@H]3OC[C@@H](O)[C@H](O)[C@H]3O)C[C@]12C (stereo partly drawn),Potency,[1],inactive
same,Potency,[2],inactive
O=C(O)[C@H](Cc1ccc(Nc2nccc3ccncc23)cc1)NC1=C(Br)C(=O)C12CCCCC2,Potency,[1],inactive
same,Potency,[2],inactive
CC1OC(OC2C(O)C(OC3CCC4(C)C(CCC5(C)C4CC=C4C6CC(C)(COC7OC(CO)C(O)C(O)C7O)CC(O)C6(C)CCC45C)C3(C)C)OC(C(=O)O)C2O)C(O)C(O)C1OC1OCC(O)C(O)C1O (stereo not drawn),outcome,[1],inactive [at 9.29 µM]
same,"activity change, negative = cytotoxicity",[2],1.43% [at 9.29 µM]
CC1(C)C2CC(OC3OC(COC4OCC(O)(CO)C4O)C(O)C(O)C3O)C1(C)CC2O (stereo not drawn),Potency,[1],inactive
same,Potency,[2],inactive
C=C1C[C@]23C[C@H]1CC[C@H]2C1=C[C@H]2OC(=O)[C@@](C)([C@H]1[C@@H]3C(=O)O)[C@H]2O,Potency,[1],inactive
same,Potency,[2],inactive
COC(=O)CC(O)CC(O)/C=C/c1c(C)ccc2c1C(O)CC(C)C2 (stereo not drawn),Potency,[1],inactive
same,Potency,[2],inactive
CC(=O)C1=CCC2C3CCC4CC(O[C@@H]5O[C@H](CO)[C@@H](O[C@@H]6O[C@@H](C)[C@H](O)[C@@H](O)[C@H]6O)[C@H](O)[C@H]5O[C@@H]5O[C@H](CO)[C@@H](O)[C@H](O)[C@H]5O)CCC4(C)C3CCC12C (stereo partly drawn),Potency,[1],inactive
same,Potency,[2],inactive
C=CC(C)(CC/C=C(\C)C(=O)OC)OC1OC(COC(=O)CC(C)(O)CC(=O)O)C(OC2OC(CO)C(O)C(O)C2O)C(O)C1O (stereo not drawn),Potency,[1],inactive
same,Potency,[2],inactive
O=C(CN1C(=O)C2(CCCC2)NCC1c1cc(F)cc(F)c1)Nc1ccc2c(c1)CC1(C2)C(=O)Nc2ncccc21 (stereo not drawn),Potency,[1],inactive
same,Potency,[2],inactive
COc1c2c(c(C)c3c1C(=O)OC3)O[C@@]1(C)CCC3(C(C)(C)O)OC(=O)CC[C@]3(C)[C@H]1C2 (stereo partly drawn),Potency,[1],inactive
same,Potency,[2],inactive
CC1CC(O)/C=C/C(O)C(O)CC(=O)Cc2c(Cl)c(O)cc(O)c2C(=O)O1 (stereo not drawn),Potency,[1],inactive
same,Potency,[2],inactive
COc1cc(N2CCOCC2)ccc1Nc1ncc(Cl)c(Nc2ccccc2NS(C)(=O)=O)n1,Potency,[1],2060 nM (active)
same,Potency,[2],1.64 µM (active)
CNC(=O)c1cccc(-c2ccc3c(N4CCOC[C@@H]4C)nc(N4CCOC[C@@H]4C)nc3n2)c1,Potency,[1],920 nM (active)
same,Potency,[2],366 nM (active) and 580 nM (active)
CCC(C)/C=C(C)/C=C/c1cc2c(cn1)C(=O)C(C)(OC(C)=O)C(O)=C2Cl (stereo not drawn),Potency,[1],inactive
same,Potency,[2],inactive
COc1ccc(C(O)C(C)OC2OC(CO)C(O)C(O)C2O)cc1 (stereo not drawn),Potency,[1],inactive
same,Potency,[2],inactive
CC(=O)O[C@H]1CC[C@@]2(C)C(CC[C@@H](C)[C@]23Cc2c(O)cc4c(c2O3)CN([C@@H](CCC(=O)O)C(=O)O)C4=O)C1(C)C (stereo partly drawn),Potency,[1],inactive
same,Potency,[2],inactive
O=C(Nc1ccn[nH]1)c1c(F)cccc1F,Potency,[1],inactive
same,Potency,[2],inactive
